# Records with an inconclusive call do not appear. The source made the active and inactive calls. How the source made its calls: active means hit-call score of the fitted dose curve at least 0.9, where 1 is the maximum; inconclusive means response in the unintended direction; inactive means score below 0.9.
# Legend:
# [1] = biological target: human Orphanin, Opioid Related Nociceptin Receptor 1 (ORL1), OPRL1 (gene 4987) (UniProt P41146); experiment: NVS_GPCR_hORL1: NovaScreen (NVS) G Protein-Coupled Receptor Assay for human Orphanin, Opioid Related Nociceptin Receptor 1 (ORL1) (AID 2283283)
# Method in brief: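 Filter-based radioligand displacement with receptor extracted from HEK293 cells, read 1 hour after dosing by scintillation counting. Duplicate single-point screen at 25 uM; qualifying chemicals then run in concentration-response to 50 uM, analysed relative to DMSO.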
# [2] = biological target: human Opioid Receptor Mu (Opiate Mu), OPRM1 (gene 4988) (UniProt P35372); experiment: NVS_GPCR_hOpiate_mu: NovaScreen (NVS) G Protein-Coupled Receptor Assay for human Opioid Receptor Mu (Opiate Mu) (AID 2283290);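 further: hits lower bound tracer signal versus DMSO meaning displacement of the ligand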
# Method in brief: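 Radioligand displacement binding on membranes from CHO cells expressing the receptor, 2.5 h after dosing, filter-based scintillation counting; loss of signal vs DMSO baseline. Screened in duplicate at 25 uM, actives then run in concentration series.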
# [3] = biological target: bovine Estrogen Receptor (ER), ESR1 (gene 407238) (UniProt P49884); experiment: NVS_NR_bER: NovaScreen (NVS) Nuclear Receptor Binding Assay for bovine Estrogen Receptor (ER) (AID 2283345);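 further: actives lower the bound radioligand count which means they displace the ER ligand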
# Method in brief: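 Cell-free radioligand binding with bovine uterine membrane extracts, read 18 hours after dosing by scintillation counting. Loss of signal versus DMSO baseline indicates displacement. Primary screen run in duplicate at 25 uM, actives followed in concentration series.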
# [4] = biological target: Estrogen receptor (Homo sapiens) (UniProt P03372); experiment: NVS_NR_hER: NovaScreen (NVS) Nuclear Receptor Binding Assay for human Estrogen Receptor (ER) (AID 2283348)
# Method in brief: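 Cell-free radioligand binding with protein extracted from MCF7 cells; scintillation counting 18 hours after dosing. Loss of signal versus DMSO baseline read as displacement; primary single-concentration screen at 25 uM in duplicate, actives retested in concentration series.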
# [5] = biological target: Estrogen receptor (Homo sapiens) (UniProt P03372); experiment: OT_ER_ERaERa_1440: Odyssey Thera (OT) 24-hour HEK293T Protein-Complementation Assay for Estrogen Receptor-alpha/-alpha Homodimer (AID 2283349);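 further: hits raise fluorescence above DMSO for agonists and antagonists alike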
# Method in brief: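 Readout is the rise in mean fluorescence from reporter fragment complementation when ERα LBD (aa 310-547) units dimerize in HEK293T cells. Measured 24 h after dosing and analysed as increase over DMSO control.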
# [6] = biological target: Estrogen receptor (Homo sapiens) (UniProt P03372); experiment: OT_ER_ERaERa_0480: Odyssey Thera (OT) 8-hour HEK293T Protein-Complementation Assay for Estrogen Receptor-alpha/-alpha Homodimer (AID 2283351);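 further: rise in fluorescence from reassembled reporter fragments on ERα LBD homodimer in nucleus or whole cell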
# Method in brief: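 HEK293T, stable ERα LBD (aa 310-547) PCA homodimer; 8 h compound exposure; fluorescence intensity, laser scanning cytometer; positive fitting direction, DMSO baseline.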
# [7] = biological target: Estrogen receptor beta (Homo sapiens) (UniProt Q92731); experiment: OT_ER_ERbERb_0480: Odyssey Thera (OT) 8-hour HEK293T Protein-Complementation Assay for Estrogen Receptor-beta/-beta Homodimer (AID 2283357);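 further: active means signal gain over DMSO baseline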
# Method in brief: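 Readout: increase in mean fluorescence intensity (nucleus for agonists; nucleus plus cytoplasm for antagonists) relative to DMSO, from a reporter-fragment complementation of human ER-beta LBD homodimer in HEK293T cells dosed 8 hours.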
# [8] = biological target: human Androgen Receptor (AR), AR (gene 367) (UniProt P10275); experiment: NVS_NR_hAR: NovaScreen (NVS) Nuclear Receptor Binding Assay for human Androgen Receptor (AR) (AID 2283332)
# Method in brief: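 Actives from a duplicate 25 uM single-point screen went on to concentration series. Read-out after 20 h was scintillation counting of displaced radioligand in LnCAP extract, with DMSO as baseline.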
# [9] = biological target: chimpanzee Androgen Receptor (AR), AR (gene 747460) (UniProt O97775); experiment: NVS_NR_cAR: NovaScreen (NVS) Nuclear Receptor Binding Assay for chimpanzee Androgen Receptor (AR) (AID 2283346);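 further: radioligand displacement from AR measured by scintillation counting in a cell-free assay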
# Method in brief: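 Cell-free radioligand displacement using receptor protein extracted from Sf9/Sf21 cells; bound radioligand measured by scintillation counting 72 hours after chemical dosing. Loss of signal versus DMSO baseline indicates binding; primary screen single-concentration in duplicate at 25 uM, actives followed in concentration series.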
# [10] = biological target: rat Thyrotropin Releasing Hormone Receptor (TRH), Trhr (gene 25570) (UniProt Q01717); experiment: NVS_GPCR_rTRH: NovaScreen (NVS) G Protein-Coupled Receptor Assay for rat Thyrotropin Releasing Hormone Receptor (TRH) (AID 2283329);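 further: hit means lower bound tracer signal versus DMSO baseline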
# Method in brief: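 Rat forebrain membranes; radioligand displacement at TRH receptor by filter-based scintillation counting, read 4 h after dosing. Duplicate single-point screen at 25 uM, actives rerun in concentration series; loss of signal relative to DMSO.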
# [11] = biological target: human Peripheral-type Benzodiazepine Receptor (PBR), TSPO (gene 706) (UniProt P30536); experiment: NVS_MP_hPBR: NovaScreen (NVS) Membrane Protein Assay for human Peripheral-type Benzodiazepine Receptor (PBR) (AID 2283331);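 further: hits reduce radioligand binding relative to DMSO baseline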
# Method in brief: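 Human colonic cell membranes were incubated with test chemical for 1 hour; radioligand binding was measured by filter-based scintillation counting. Primary screen ran in duplicate at 25 uM, with actives followed in concentration series; loss of signal versus DMSO baseline.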
# [12] = biological target: T1, Estrogen receptor (Homo sapiens) + Estrogen receptor beta (Homo sapiens) (UniProt P03372+Q92731); experiment: OT_ER_ERaERb_0480: Odyssey Thera (OT) 8-hour HEK293T Protein-Complementation Assay for Estrogen Receptor-alpha/-beta Heterodimer (AID 2283352)
# Method in brief: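 HEK293T cells expressing ER-alpha/ER-beta LBD fusions to complementary reporter fragments were dosed with compound for 8 hours. Heterodimer formation was read as increased nuclear (agonist) or nuclear plus cytoplasmic (antagonist) mean fluorescence intensity versus DMSO vehicle.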
# [13] = biological target: Androgen Receptor/SRC-1 Co-activator, AR (gene 367) (UniProt P10275); experiment: OT_AR_ARSRC1_0960: Odyssey Thera (OT) 16-hour HEK293T Protein-Complementation Assay for Androgen Receptor/SRC-1 Co-activator (AID 2283353);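 further: actives raise the signal above DMSO so potency reflects increased AR and SRC-1 complex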
# Method in brief: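 Split-Venus PCA, AR/SRC-1 fusions, stable HEK293T; 16 h compound exposure; imaged at 488 and 635 nm; N/C ratio (488 nm channel), min 400 cells/image; positive-direction fit, DMSO baseline.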
# [14] = biological target: Androgen Receptor/SRC-1 Co-activator, AR (gene 367) (UniProt P10275); experiment: OT_AR_ARSRC1_0480: Odyssey Thera (OT) 8-hour HEK293T Protein-Complementation Assay for Androgen Receptor/SRC-1 Co-activator (AID 2283354);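 further: hits raise the complementation signal above DMSO so AC50 marks enhancers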
# Method in brief: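 HEK293T cells stably expressing AR and SRC-1 fused to split Venus YFP fragments via (Gly4Ser)2 linkers were read 8 h after compound dosing. Complementation was imaged at 488 and 635nm, and nuclear/cytoplasmic fluorescence ratio (488nm) was taken over ≥400 cells; gain-of-signal versus DMSO.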
# [15] = biological target: T1, Estrogen receptor (Homo sapiens) + Estrogen receptor beta (Homo sapiens); experiment: OT_ER_ERaERb_1440: Odyssey Thera (OT) 24-hour HEK293T Protein-Complementation Assay for Estrogen Receptor-alpha/-beta Homodimer (AID 2283356);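 further: heteromer of ER alpha and ER beta binding domains; hits raise reporter fluorescence and both agonists and antagonists give an increase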
# Method in brief: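 HEK293T cells stably expressing a PCA pair of ERα LBD (aa 310-547) and ERβ LBD (aa 263-489) were dosed for 24 h. Fluorescence intensity increase versus DMSO vehicle was fitted as gain-of-signal.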
# [16] = biological target: Sodium channel protein type 1 subunit alpha (Rattus norvegicus) (UniProt P04774); experiment: NVS_IC_rNaCh_site2: NovaScreen (NVS) Ion Channel Assay for rat Sodium Channel, Site 2 (NaCh) (AID 2283322);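 further: hit means loss of radioligand binding signal relative to DMSO so AC50 marks displacement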
# Method in brief: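 Membranes: rat forebrain. Format: competitive radioligand displacement, filter separation, scintillation readout, 1 h exposure. Primary screen in duplicate at 25 uM; actives retested in concentration series.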
# rat Thyrotropin Releasing Hormone Receptor (TRH), Trhr (gene 25570), sequence (Q01717 whole entry, looked up): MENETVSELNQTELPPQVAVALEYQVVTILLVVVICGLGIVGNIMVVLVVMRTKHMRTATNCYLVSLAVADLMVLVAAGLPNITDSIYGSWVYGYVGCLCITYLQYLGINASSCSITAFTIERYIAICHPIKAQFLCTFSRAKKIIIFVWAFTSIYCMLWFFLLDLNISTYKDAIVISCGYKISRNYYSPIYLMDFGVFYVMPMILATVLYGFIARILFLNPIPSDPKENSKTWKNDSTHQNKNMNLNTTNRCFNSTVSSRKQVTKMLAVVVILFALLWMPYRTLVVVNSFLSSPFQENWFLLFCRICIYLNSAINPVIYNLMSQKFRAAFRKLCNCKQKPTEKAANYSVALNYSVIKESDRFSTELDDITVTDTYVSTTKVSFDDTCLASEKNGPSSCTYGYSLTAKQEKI
# human Peripheral-type Benzodiazepine Receptor (PBR), TSPO (gene 706), sequence (P30536 whole entry, looked up): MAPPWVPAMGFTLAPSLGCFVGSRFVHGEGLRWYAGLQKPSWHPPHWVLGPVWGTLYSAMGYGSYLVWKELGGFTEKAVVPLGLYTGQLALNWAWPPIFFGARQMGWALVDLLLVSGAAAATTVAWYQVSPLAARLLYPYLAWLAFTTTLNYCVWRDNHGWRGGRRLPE
# Estrogen receptor (Homo sapiens), sequence (P03372 whole entry, looked up, the tested form may be a part): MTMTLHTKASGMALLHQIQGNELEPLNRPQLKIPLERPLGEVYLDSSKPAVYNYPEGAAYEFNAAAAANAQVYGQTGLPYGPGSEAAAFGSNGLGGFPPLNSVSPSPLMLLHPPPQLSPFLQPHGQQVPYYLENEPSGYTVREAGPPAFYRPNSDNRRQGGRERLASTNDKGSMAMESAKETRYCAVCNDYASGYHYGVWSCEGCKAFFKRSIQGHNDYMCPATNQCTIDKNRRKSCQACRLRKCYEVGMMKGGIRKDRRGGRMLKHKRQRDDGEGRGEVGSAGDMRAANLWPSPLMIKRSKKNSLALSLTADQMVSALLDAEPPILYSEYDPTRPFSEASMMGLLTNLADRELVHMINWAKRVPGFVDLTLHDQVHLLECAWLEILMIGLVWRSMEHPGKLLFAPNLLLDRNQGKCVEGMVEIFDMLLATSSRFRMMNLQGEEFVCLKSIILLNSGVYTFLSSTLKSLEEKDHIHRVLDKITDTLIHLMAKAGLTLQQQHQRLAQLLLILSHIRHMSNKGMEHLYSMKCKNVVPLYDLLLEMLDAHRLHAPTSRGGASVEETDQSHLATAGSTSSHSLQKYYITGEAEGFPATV
# T1 sequence (P03372 whole entry, looked up, the tested form may be a part): as above
# T1 sequence (Q92731 whole entry, looked up, the tested form may be a part): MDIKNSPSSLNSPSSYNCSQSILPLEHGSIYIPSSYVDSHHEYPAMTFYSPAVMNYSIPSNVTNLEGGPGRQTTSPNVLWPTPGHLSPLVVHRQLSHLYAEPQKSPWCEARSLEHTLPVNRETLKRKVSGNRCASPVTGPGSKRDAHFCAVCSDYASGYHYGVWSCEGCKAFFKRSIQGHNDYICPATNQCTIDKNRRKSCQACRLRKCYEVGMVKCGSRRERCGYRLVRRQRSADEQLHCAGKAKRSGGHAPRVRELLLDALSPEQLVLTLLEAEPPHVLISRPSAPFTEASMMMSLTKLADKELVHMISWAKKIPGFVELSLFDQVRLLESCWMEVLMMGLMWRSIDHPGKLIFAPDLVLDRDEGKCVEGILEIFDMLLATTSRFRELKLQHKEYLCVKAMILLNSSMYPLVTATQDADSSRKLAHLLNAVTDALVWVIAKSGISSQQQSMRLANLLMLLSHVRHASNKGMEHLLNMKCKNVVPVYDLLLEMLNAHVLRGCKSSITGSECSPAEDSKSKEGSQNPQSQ
# bovine Estrogen Receptor (ER), ESR1 (gene 407238), sequence (P49884 whole entry, looked up): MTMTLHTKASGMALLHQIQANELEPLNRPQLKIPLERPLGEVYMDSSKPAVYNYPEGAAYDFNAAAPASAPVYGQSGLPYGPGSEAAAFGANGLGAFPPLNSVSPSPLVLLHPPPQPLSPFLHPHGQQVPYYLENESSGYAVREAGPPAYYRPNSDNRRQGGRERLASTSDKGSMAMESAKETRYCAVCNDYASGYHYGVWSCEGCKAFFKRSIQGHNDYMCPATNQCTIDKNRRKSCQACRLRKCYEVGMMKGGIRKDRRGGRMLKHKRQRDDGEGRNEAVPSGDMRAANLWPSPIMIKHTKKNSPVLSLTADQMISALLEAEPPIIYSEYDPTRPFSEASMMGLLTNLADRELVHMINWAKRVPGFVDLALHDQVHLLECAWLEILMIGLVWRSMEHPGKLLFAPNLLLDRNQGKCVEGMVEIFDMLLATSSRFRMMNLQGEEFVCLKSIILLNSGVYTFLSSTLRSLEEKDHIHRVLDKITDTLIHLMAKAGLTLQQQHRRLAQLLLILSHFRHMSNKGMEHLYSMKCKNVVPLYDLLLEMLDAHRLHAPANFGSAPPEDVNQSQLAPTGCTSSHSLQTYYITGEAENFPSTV
# chimpanzee Androgen Receptor (AR), AR (gene 747460), sequence (O97775 whole entry, looked up): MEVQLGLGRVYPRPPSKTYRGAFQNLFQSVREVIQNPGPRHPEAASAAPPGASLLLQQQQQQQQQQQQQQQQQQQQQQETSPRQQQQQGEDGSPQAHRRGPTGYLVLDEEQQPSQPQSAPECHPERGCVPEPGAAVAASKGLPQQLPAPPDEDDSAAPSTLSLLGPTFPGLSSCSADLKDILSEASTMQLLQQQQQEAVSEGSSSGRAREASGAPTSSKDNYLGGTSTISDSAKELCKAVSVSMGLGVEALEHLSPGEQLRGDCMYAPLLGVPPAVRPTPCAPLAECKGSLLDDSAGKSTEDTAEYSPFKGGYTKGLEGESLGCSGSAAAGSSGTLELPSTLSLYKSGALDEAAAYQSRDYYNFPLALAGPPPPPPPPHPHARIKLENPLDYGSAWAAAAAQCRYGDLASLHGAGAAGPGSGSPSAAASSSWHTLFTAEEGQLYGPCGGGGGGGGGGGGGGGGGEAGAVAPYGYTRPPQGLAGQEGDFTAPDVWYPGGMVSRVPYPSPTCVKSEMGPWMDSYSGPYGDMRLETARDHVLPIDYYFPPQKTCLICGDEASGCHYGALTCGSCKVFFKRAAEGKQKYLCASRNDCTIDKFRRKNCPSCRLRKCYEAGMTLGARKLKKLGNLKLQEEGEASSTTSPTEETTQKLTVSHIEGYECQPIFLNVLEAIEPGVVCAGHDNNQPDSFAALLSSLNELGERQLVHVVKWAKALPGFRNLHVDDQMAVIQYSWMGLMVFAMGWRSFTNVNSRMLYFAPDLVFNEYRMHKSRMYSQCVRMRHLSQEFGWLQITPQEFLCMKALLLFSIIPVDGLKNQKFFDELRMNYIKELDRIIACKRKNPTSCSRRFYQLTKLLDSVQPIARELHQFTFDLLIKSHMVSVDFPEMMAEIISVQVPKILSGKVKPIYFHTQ
# human Opioid Receptor Mu (Opiate Mu), OPRM1 (gene 4988), sequence (P35372 whole entry, looked up): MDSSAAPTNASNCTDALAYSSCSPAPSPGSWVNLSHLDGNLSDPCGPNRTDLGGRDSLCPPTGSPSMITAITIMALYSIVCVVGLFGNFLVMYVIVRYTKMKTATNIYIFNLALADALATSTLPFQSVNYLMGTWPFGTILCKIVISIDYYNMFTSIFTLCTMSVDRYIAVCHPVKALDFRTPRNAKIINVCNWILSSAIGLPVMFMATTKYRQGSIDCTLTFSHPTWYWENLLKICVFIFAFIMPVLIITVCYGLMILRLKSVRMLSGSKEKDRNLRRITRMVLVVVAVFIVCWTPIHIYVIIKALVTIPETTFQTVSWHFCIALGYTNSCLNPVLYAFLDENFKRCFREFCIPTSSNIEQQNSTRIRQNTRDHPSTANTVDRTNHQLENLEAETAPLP
# Estrogen receptor beta (Homo sapiens), sequence (Q92731 whole entry, looked up, the tested form may be a part): as the sequence (Q92731 whole entry, looked up, the tested form may be a part) above
compound,measurement,setting,value
CCCCCCCCn1sc(Cl)c(Cl)c1=O,AC50,[1],16.5 µM (active)
same,AC50,[2],8.39 µM (active)
same,AC50,[3],12.7 µM (active)
same,AC50,[4],0.549 µM (active)
same,outcome,[5],inactive
same,outcome,[6],inactive
same,outcome,[7],inactive
C#CC(O)CCC (stereo not given),AC50,[2],5.3 µM (active)
same,outcome,[8],inactive
same,outcome,[9],inactive
Cc1cccc(C)n1,outcome,[2],inactive
CCN=c1cc2oc3cc(NCC)c(C)cc3c(-c3ccccc3C(=O)OCC)c-2cc1C,outcome,[10],inactive
same,AC50,[11],0.443 µM (active)
same,AC50,[3],8.97 µM (active)
same,AC50,[4],5.29 µM (active)
same,AC50,[5],62.3 µM (active)
same,AC50,[6],12.2 µM (active)
same,AC50,[12],71.3 µM (active)
same,AC50,[13],550 nM (active)
same,AC50,[14],12.5 µM (active)
same,outcome,[15],inactive
same,AC50,[7],55.1 µM (active)
O=C1OC(=O)c2ccc3c4c(ccc1c24)C(=O)OC3=O,outcome,[16],inactive
CCCCOC(=O)C(C)O (stereo not given),outcome,[10],inactive
same,outcome,[4],inactive
same,outcome,[5],inactive
same,outcome,[6],inactive
CCCC(=O)OCC(COC(=O)CCC)OC(=O)CCC,outcome,[16],inactive
same,outcome,[11],inactive
O=C=NCc1cccc(CN=C=O)c1,outcome,[16],inactive
same,AC50,[11],4.21 µM (active)
CCN(CC)c1ccc(C=O)c(O)c1,outcome,[2],inactive
same,outcome,[11],inactive
same,AC50,[8],3.82 µM (active)
same,AC50,[9],0.298 µM (active)
CCCCCCCCCCCCCC[P+](CCCC)(CCCC)CCCC,AC50,[1],6.46 µM (active)
same,AC50,[2],1.07 µM (active)
same,AC50,[11],3.52 µM (active)
same,AC50,[3],38.3 µM (active)
same,AC50,[9],23.1 µM (active)
same,AC50,[4],14.3 µM (active)
same,outcome,[5],inactive
same,outcome,[6],inactive
same,AC50,[13],3590 nM (active)
same,AC50,[14],12.3 µM (active)
same,outcome,[15],inactive
same,outcome,[7],inactive
CCC(Cc1c(I)cc(I)c(N)c1I)C(=O)O (stereo not given),outcome,[10],inactive
same,outcome,[3],inactive
same,outcome,[4],inactive
same,outcome,[5],inactive
same,AC50,[6],66.3 µM (active)
CCCCOC(=O)[C@H](C)O,outcome,[10],inactive
same,outcome,[5],inactive
same,outcome,[6],inactive

# From PubChem BioAssay (EPA / NIEHS)
